Measured values as given in PubChem BioAssay (NCATS).
Records with an inconclusive call do not appear. The source made the active and inactive calls. The call rests on the fitted dose curve; in most records, active means well fitted activation curve with a large enough effect; inconclusive means small, poorly fitted or top-dose-only effect; inactive means flat fitted curve, though single readings scatter.

assay: Primary redox qHTS assay for identification of artifact compounds. (AID 1845223); conditions: Amplex Red/HRP redox cycling with DTT, fluorescence; series mostly up to 53.8 µM; redox activity (% of DA3003): at the top concentration;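 further: 0% = DMSO and 100% = reference compound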
How it was run: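 Amplex Red (25 uM) and HRP (250 mU/mL) in HBSS, with compounds for 15 min, then 250 uM DTT for 30 min, room temperature, dark. Fluorescence 525/598 nm read; normalized to DMSO and 10 uM DA3003; Hill fit.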

| SMILES | redox activity (% of DA3003) |
| --- | --- |
| C/C=C(/C)C(=O)O[C@H]1C=C(C)C[C@H](OC(=O)c2ccc(O)cc2)C2[C@](O)(C(C)C)CC[C@@]21C (some centres undefined) | -3.11% [at 25.6 µM] (inactive) |
| CC[C@@H](c1ccc(F)c(F)c1)n1c(C(=O)OC)c(-c2ccno2)[nH]c1=S | -3.21% (inactive) |
| O=C(O)C[C@@H](NC(=O)c1cc(-c2ccc(-c3ccncc3)cc2)cs1)c1ccccc1 | 12.3% (inactive) |
| CC1C/C=C/C=C\CCCCC(O)C/C=C/C(=O)O1 (centres undefined) | -2.15% (inactive) |
| O=C(O)c1cnn(-c2nc3cc(OC(F)(F)F)c(Cl)cc3[nH]2)c1 | -3.22% (inactive) |
| CC(NCc1ccc(OCc2cccc(F)c2)cc1)C(N)=O (centres undefined) | -1.62% (inactive) |
| CCC[C@@H]1C[C@@H](C(=O)N[C@H](C(C)Cl)[C@H]2O[C@H](SC)[C@H](O)[C@@H](O)[C@H]2O)N(C)C1 (some centres undefined) | 13.8% (inactive) |
| C=C1C[C@@]23CC[C@@H]4[C@](C)(C(=O)O)CCC[C@@]4(C)C2=CC[C@H]1C3 | -3.71% (inactive) |
| NC1CCC(N[C@@H]2C[C@H]2c2ccccc2)CC1 (some centres undefined) | -3.18% (inactive) |
| Nc1nc(CC(=O)Nc2ccc(CCNCC(O)c3ccccc3)cc2)cs1 (centres undefined) | -5.96% (inactive) |
| c1ccc(Nc2nc3c(s2)CCCc2[nH]ncc2-3)nc1 | -2.82% (inactive) |
| O=C(O[C@H]1[C@@H]2C=CO[C@@H](O[C@@H]3O[C@H](CO)[C@@H](O)[C@H](O)[C@H]3O)[C@@H]2[C@@]2(CO)O[C@@H]12)c1ccc(O)cc1 | -16.8% [at 25.6 µM] (inactive) |
| C#Cc1cnc2[nH]c(=O)n(C(CC)CC)c2n1 | -0.565% (inactive) |
| COC1C=C([C@@H]2CC=C3[C@@]4(C)C(CC[C@]32C)[C@@]2(C)C=CC(=O)C(C)(C)C2C[C@H]4OC(C)=O)C(=O)O1 (some centres undefined) | 7.14% [at 25.6 µM] (inactive) |
